Screens as filed in PubChem BioAssay.
SSB-PriA inh: inhibitors of Klebsiella pneumoniae PriA binding to SSB C-terminal tail; AlphaScreen SSBct-PriA binding, biotinylated peptide; inhibition, % at 33 µM; hit rate 0.6% among 430,000; in the data active means inhibition mostly above about 37%, no sharp cut-off; inactive means mostly below about 20%;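 further: plate controls were negative control peptide for no effect and reference peptide for full effect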
PfHsp40 yeast: restores yeast growth despite PfHsp40 toxicity. AID 504582. S. cerevisiae expressing PfHsp40, growth rescue, ATP luminescence. growth rescue, % at 12.5 µM. hit rate 0.68% among 340,000; in the data active means growth rescue above about 28%, passing the limit was not always enough;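 further: yeast W303a lacking pdr1 and pdr3 grown in galactose medium; growth measured after three days at 30 °C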
PrP 5UTR inh: suppresses PrP 5' UTR mRNA reporter expression. cell-based PrP 5' UTR mRNA reporter, plate reader. inhibition, % (test concentration not listed). hit rate 0.35% among 340,000; in the data active means inhibition above about 52%; further: 0 = median of the neutral control wells
PrPC surface inh: inhibitors of human cell surface prion protein PrPC | P04156 | TR-FRET read-out | inhibition, % at 13.8 µM | hit rate 0.43% among 370,000; in the data active means inhibition above about 24%; further: 0% = median of the test wells and 100% = reference compound wells
MazF activator: increases E. coli MazEF RNase cleavage of RNA; AID 504720; P0AE70; hit rate 0.32% among 350,000; FAM/BHQ RNA-DNA oligo cleavage fluorescence, 5 h; activation, % at 20 µM; in the data active means activation above about 50%
Target sequence (P0AE70 whole entry, looked up): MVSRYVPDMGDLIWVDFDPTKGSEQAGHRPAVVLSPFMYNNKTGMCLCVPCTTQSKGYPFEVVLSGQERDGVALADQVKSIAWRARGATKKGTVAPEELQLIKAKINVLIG
An asterisk follows results filed as active; . = not tested or not shown; + = active, no number; ! = not active in a repeat. Hits are enriched below; roughly 1.8% of the tested compounds scored in any of these assays.

SMILES	SSB-PriA inh	PfHsp40 yeast	PrP 5UTR inh	PrPC surface inh	MazF activator
CCn1nccc1C(=O)Nc1cc(Cl)cc(Cl)c1	-8.7	63.0*	-16.9	-1.6	7.0
COc1cc(OC)cc(-c2nc3ccccc3c(=O)n2OC(=O)c2ccc(Br)cc2)c1	10.6	0.4	5.3	8.0	17.2
Cc1nc(-c2ccccn2)nc(N(C)c2ccccc2)c1Cl	-3.0	179.8*	-15.0	8.7	11.0
O=C(CCCC(=O)N/N=C\c1ccccn1)N/N=C\c1ccccn1	.	0.5	-8.3	-1.5	-3.0
CC(C)(C)c1nnc(NN=Cc2cc(Br)ccc2O)n(N)c1=O	60.6	.	.	.	.
N#CC1=C(N)Oc2n[nH]c(-c3ccccn3)c2C1c1c(F)cccc1Cl (stereo not given)	41.6*	-1.6	-8.4	-5.4	2.1
Cc1ccccc1NS(=O)(=O)c1nnc(NC(=O)c2ccccc2F)s1	0.4	-0.3	-15.6	6.3	-2.3
N#Cc1nc(-c2ccco2)oc1N1CCN(C(c2ccccc2)c2ccccc2)CC1	4.8	-0.4	-80.7	-0.1	5.1
COc1cc2c(cc1OC)-c1c(OC)c(OC)cc3c1[C@H](C2)N(C)CC3	73.2*	0.0	10.6	-45.5	4.7
Cc1cc(Cl)ccc1NC(=O)CSc1cccc2cccnc12	46.5	.	.	.	.
Cc1ccc(C)c(NC(=O)CSc2nc3ccccc3nc2N2CCOCC2)c1	6.7	0.5	-6.8	4.4	-11.7
O=[N+]([O-])c1ccc(N=Nc2ncc[nH]2)cc1	-6.3	84.5*	2.7	3.7	4.5
CCn1nnc(-c2ccccc2NC(=O)c2ccc(-n3cnnn3)cc2)n1	0.6	71.3*	-11.0	5.3	5.6
CCCSc1ccc([C@H]2N[C@@](CC(C)C)(C(=O)OC)[C@H]3C(=O)N(C)C(=O)[C@@H]23)cc1	-4.8	-0.7	-39.2	-5.6	7.5
Cc1ccc([C@H]2C(C(=O)O)=CC[C@@H](c3ccc(C(C)C)cc3)N2S(=O)(=O)c2ccc(C)cc2)cc1	-7.6	7.6	-9.3	3.9	3.3
Cc1ccc(Cn2nc(C)c(NC(=O)c3cc(-c4ccco4)on3)c2C)cc1	15.5	0.0	-31.5	.	-0.6
Cc1onc(-c2ccccc2)c1C(=O)NNC(=O)c1ccccc1O	-9.2	68.0*	0.5	-6.5	3.7
Cc1ccc(C(=O)NC(=S)Nc2ccccc2C(F)(F)F)cc1C	-2.0	32.1*	-21.4	-0.5	-10.7
COc1ccc(N(C(=O)c2ccncc2)S(=O)(=O)c2ccccc2)cc1	-10.2	340.0*	-13.1	-2.8	2.8
CC(CC(=O)Nc1nc(-c2ccccn2)cs1)NC(=O)c1ccccc1 (stereo not given)	74.8*	.	.	.	.
CO[C@@H](CNC(=O)c1ccc2c(c1)OCO2)c1ccccc1Cl	-4.0	.	.	.	.
O=C(CN(c1ccccn1)S(=O)(=O)c1ccccc1)Nc1ccccc1	-10.1	-0.8	-16.8	-2.9	10.2
CC(C)COc1ccc(S(=O)(=O)NCC2CCN(C)CC2)cc1	-8.0	.	.	.	.
Cc1cc(N2CCCC2)nc(Nc2ccc(NS(=O)(=O)c3ccc(I)cc3)cc2)n1	44.0*	.	.	.	.
S=C(NC1CCCCC1)NC1CC2CCC(C1)N2Cc1ccccc1 (stereo not given)	1.3	0.1	-6.1	-2.1	16.5
SMILES	SSB-PriA inh	PfHsp40 yeast	PrP 5UTR inh	PrPC surface inh	MazF activator
COc1ccc(NC(=O)/C(Cl)=C(/Cl)S(=O)(=O)Cc2ccc(C)cc2)cn1	-2.9	343.3*	-21.4	.	9.7
CNS(=O)(=O)/C=C/c1ccccc1	-0.9	-0.1	-20.4	-6.7	4.7
O=C(CCCc1cccs1)NCCc1c[nH]c2ccccc12	46.5*	.	-12.4	-3.0	7.7
Cc1cc(C(=O)N2CCC(C)CC2)on1	-3.6	-0.9	11.4	8.9	8.4
CCN(CCO)C1CC(=O)N(c2ccccc2C)C1=O (stereo not given)	-1.8	75.0*	-19.8	.	5.8
CCC(=O)Nc1cc2c(C)cc(=O)oc2cc1C	-9.9	35.5*	-2.9	-0.3	3.3
CCOC(=O)N1CCN(C(=O)c2ccc3c(=O)n(Cc4ccccc4)c(=S)[nH]c3c2)CC1	-1.0	2.7	-12.9	4.9	3.9
CCCS(=O)(=O)N1CCN(C2CCC(C)CC2)CC1 (stereo not given)	-3.0	-0.8	-20.5	10.6	3.6
COc1ccc(C)cc1NC(=O)NNC(=O)c1cc2ccccc2cc1O	-15.1	0.9	-26.0	2.1	-0.9
CC(=O)Nc1ccccc1-c1nc2ccc(C(=O)N3CCN(c4ccccc4)CC3)cc2[nH]c1=O	-3.6	-0.1	-5.8	-2.5	6.1
CCCCN(CC)CCNC(=O)C1CCCN(S(=O)(=O)c2cccc3nsnc23)C1 (stereo not given)	-11.1	0.5	-6.8	-30.2	-0.6
CN1c2ccccc2C(C)(C)C12C=Cc1cc(O)ccc1O2 (stereo not given)	39.4*	4.0	-16.2	5.1	17.7
CC(C)(C)c1ccc(C(=O)N/C(=C/c2ccco2)C(=O)NCCCn2ccnc2)cc1	63.2*	.	.	.	.
COc1ccccc1C(=O)Nc1nc(-c2ccc(S(=O)(=O)N3CCOCC3)cc2)cs1	-0.8	3.5	-22.5	24.9*	-2.8
O=c1c2ccccc2cnn1Cc1n[nH]c(=S)n1-c1cc(Cl)cc(Cl)c1	2.6	0.1	-3.4	0.3	2.0
CC(=NNC(=O)c1ccc(Cl)cc1)c1ccccn1	45.0*	.	.	.	.
Cc1ccsc1/C=C/c1ccc2cccc(O)c2n1	-21.6	445.8*	-55.5	-19.7	6.4
O=C1Nc2ccccc2Oc2ccc(NS(=O)(=O)Cc3ccccc3Cl)cc21	-5.0	.	.	.	.
O=C(NCCCn1ccnc1)C(=O)NCc1ccc(Cl)cc1	-13.5	0.8	-16.0	-3.0	4.6
O=C(c1cccc(COc2ccc(Cl)cc2Cl)c1)N1CCN(c2ccccn2)CC1	-3.8	28.4*	-148.1	5.9	-14.6
CC(C)(C)C(=O)Nc1ccccc1C(=O)NCCCn1ccnc1	50.5*	0.1	-17.0	6.4	4.9
Cn1c(=O)c2[nH]c(-c3ccccc3)c(O)c2n(C)c1=O	-2.2	-0.5	-6.0	-3.5	+
Nc1nc2ccc(C(=O)NCCO)cc2s1	81.0*	.	.	.	.
Nc1cc(SCc2ccc(Cl)cc2Cl)ncn1	2.4	1.7	-27.5	2.8	56.3*
COC1=CC(=O)CC(C)C12Oc1cc(OC)cc(OC)c1C2=O (stereo not given)	-8.3	0.1	-0.1	0.2	-3.9
SMILES	SSB-PriA inh	PfHsp40 yeast	PrP 5UTR inh	PrPC surface inh	MazF activator
CSc1ncccc1C(=O)N1CCN(S(=O)(=O)c2cc(C)ccc2C)CC1	5.5	-1.9	-20.2	7.3	10.7
NC(N)=NS(=O)(=O)c1ccc(NC(=S)Nc2ccc(F)cc2)cc1	-5.9	-1.6	-42.7	3.1	5.9
Nc1ccccc1Nc1cc(-c2ccccc2)nn1-c1ccccc1	59.9*	0.0	-20.0	5.9	4.8
Nc1nc2ccc([N+](=O)[O-])c(N)c2s1	54.8*	-1.3	0.1	-26.1	1.0
Cc1nnc(NN=Cc2cc([N+](=O)[O-])c(N3CCC(C)CC3)cc2N2CCC(C)CC2)n1N	42.3*	.	.	.	.
CC(C)COc1ccccc1C(=O)NC(CO)C(=O)O (stereo not given)	-10.6	-0.4	-11.1	-3.0	1.6
CN1C(=O)C2(N=c3ccccc3=N2)c2ccccc21	-8.2	55.0*	-13.0	.	7.8
CCOC(=O)c1ccc(NC(=O)Cn2ncc(Cl)c(Cl)c2=O)cc1	-5.9	34.3*	-31.0	-5.3	7.9
Cn1cccc1CC(=O)NNC(=S)Nc1ccc(Cl)cc1	-1.2	1.7	-21.2	-4.7	-3.0
